{"source": "PubChem BioAssay (NCI)", "note": "The panel holds about 83,000 compounds, 20% with a hit somewhere; the sample as a whole holds those more often.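 Cell lines were cultured in 96-well plates, exposed to a single compound concentration, and assessed for percent growth 48 hours later.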 Unmarked numbers belong to inactive results. Activity calls are given as the source filed them. Rule for the calls: active = growth percent below 10; inactive = the rest."}
{"test_system": "MDA-MB-468 breast", "assay": "NCI-60 one-dose screen, 48 h (100 = growth as untreated, 0 = no growth, -100 = all killed)", "conditions": "10 µM unless noted"}
{"smiles": "COc1c(C)c(C)c(OC)c2c1[nH]c(=O)c1c3cccnc3cn21", "growth": "114%"}
{"smiles": "N=c1ccc2nc3ccc(N)cc3sc-2c1", "growth": "-16.2% (active)"}
{"smiles": "O=C(CCCCC(=O)Oc1c(Cl)cc(Cl)cc1[N+](=O)[O-])Oc1c(Cl)cc(Cl)cc1[N+](=O)[O-]", "growth": "113%"}
{"smiles": "COc1ccc2c(c1)c(-c1nc(-c3c[nH]c4ncccc34)cs1)cn2CCO", "growth": "1.57% (active)"}
{"smiles": "O=c1cc(-c2ccc3c(c2)OCCO3)oc2cc(Cl)ccc12", "growth": "66.4%"}
{"smiles": "Oc1cccc(CNC2CCCCC2)c1", "growth": "113%"}
{"smiles": "CS(=O)(=O)N(c1cc(-c2ccc3ncnc(Nc4cccc(Cl)c4)c3c2)cnc1Cl)S(C)(=O)=O", "growth": "-42.1% (active)"}
{"smiles": "CC(=O)c1cc2c(c(O)c1C)C(=O)C(=O)c1c(O)cccc1-2", "growth": "-58% (active)"}
{"smiles": "CCCCCCOc1ccc(/C=N/Nc2cc(C)nc3ccc(Cl)cc23)cc1", "growth": "-56.7% (active)"}
{"smiles": "O=C(/C=C/c1ccc(B(O)O)cc1)/C=C/c1ccc(B(O)O)cc1", "growth": "1.24% (active)"}
{"smiles": "CC(=O)CC[C@H]1C(=O)N[C@@H](C(C)C)C(=O)N[C@@H](Cc2cc(O)cc(F)c2)C(=O)N2CCC[C@H](N2)C(=O)O[C@H](/C(C)=C/C=C/C(=O)OC(C)(C)C)C/C=C/C=C/[C@H](O)[C@H](C)[C@H]1O", "growth": "15.1%"}
{"smiles": "Clc1nccc2c(-c3csc(-c4c[nH]c5ccc(Br)cc45)n3)c[nH]c12", "growth": "26.9%"}
{"smiles": "S=C1CCCCCN1", "growth": "108%"}
{"smiles": "Oc1c(C(Nc2cccc3ccccc23)c2ccccc2)ccc2cccnc12", "note": "(stereo not given)", "growth": "26.7%"}
{"smiles": "COc1cccc(CC(C)=C(c2ccc(OCCN(C)C)cc2)c2ccc(OCCN(C)C)cc2)c1", "growth": "-61.5% (active)"}
{"smiles": "FC(F)(F)c1cc(Br)cc(-c2cc(-c3ccc4c(c3)OCCO4)[nH]n2)c1", "growth": "40.6%"}
{"smiles": "OC(CCCCCCCCC(O)CN1CCc2ccccc2C1)CN1CCc2ccccc2C1", "note": "(stereo not given)", "growth": "127%"}
{"smiles": "C[C@]12O[C@H](C[C@]1(O)CO)n1c3ccccc3c3c4c(c5c6ccccc6n2c5c31)CNC4=O", "growth": "-47.5% (active)"}
{"smiles": "COC(=O)[C@]12CC[C@@H](C)[C@H](C)[C@@H]1C1=CC[C@@H]3[C@@]4(C)C(C=O)=C[C@@](C)(COS(C)(=O)=O)[C@@H]4C(=O)C[C@@]3(C)[C@]1(C)CC2", "growth": "38%"}
{"smiles": "Cc1cccc2c(=O)c3c(sc12)c(N1CCNCC1)nc1ccccc13", "growth": "65.4%"}
{"smiles": "Cc1c(Cl)cccc1NC(=O)c1sc2nc3c(cc2c1N)C(=O)CCC3", "growth": "48.6%"}
{"smiles": "CN(C)c1ccc(/C=C\\c2ccnc3ccccc23)cc1", "growth": "31.2%"}
{"smiles": "CCc1ccccc1-n1c(-c2ccc(Cl)cc2)cc(-c2ccc(OC)cc2)c(C#N)c1=O", "growth": "104%"}
{"smiles": "COc1ccc2nc(NCCCNCCO)c3sc4ccc(F)cc4c(=O)c3c2c1", "growth": "-31.6% (active)"}
{"smiles": "CSc1cnc2ccccc2n1", "growth": "119%"}
{"smiles": "O=C(Nc1cccc(Cl)c1)Nc1cccc(Cn2c(=O)[nH]c3ccc(Oc4ncccn4)cc3c2=O)c1", "growth": "-0.625% (active)"}
{"smiles": "O=C1/C(=C/c2ccccc2)CN(C(=O)CCN2CCC(=NO)CC2)C/C1=C\\c1ccccc1", "growth": "-22.7% (active)"}
{"smiles": "Cc1ccc(N(CC(=O)Nc2ccc(S(=O)(=O)N3CCC(N4CCCC4)CC3)cc2)S(=O)(=O)c2ccc(Cl)cc2)cc1", "growth": "-19.6% (active)"}
{"smiles": "COC(=O)[C@]12CC[C@@H](C)[C@H](C)[C@@H]1C1=CC[C@@H]3[C@@]4(C)C[C@@H](O)[C@H](O)[C@@](C)(CO)C4=CC[C@@]3(C)[C@]1(C)CC2", "growth": "-66.4% (active)"}
{"smiles": "CSC1=Nc2c(c(C)c(-c3ccccc3)n2CCCC(=O)O)C2=NC(=O)C[C@H](C)N12", "growth": "83.7%"}
{"smiles": "COC(=O)[C@]12CCC(C)(C)C[C@H]1C1=CC[C@@H]3[C@@]4(C)C/C(=C/c5cccnc5)C(=O)C(C)(C)[C@@H]4CC[C@@]3(C)[C@]1(C)CC2", "growth": "-22.5% [100 µM] (active)"}
{"smiles": "CC(C)(C)NCCC(O)c1cc2c(Cl)cc(Cl)cc2c2cc(C(F)(F)F)ccc12", "note": "(stereo not given)", "growth": "-85.7% (active)"}
{"smiles": "O=C1CCCN1C1CCN(Cc2cc3ccccc3[nH]c2=O)c2ccccc21", "note": "(stereo not given)", "growth": "83.5%"}
{"smiles": "COc1ccc(-c2cc(-c3ccc(Cl)cc3)nc(SCCCC(=O)NO)n2)cc1OC", "growth": "-55.5% (active)"}
{"smiles": "COc1ccc(C[C@H](N)C(=O)N[C@@H]2[C@@H](CO)OC(n3cnc4c(N(C)C)ncnc43)[C@@H]2O)cc1", "note": "(stereo not given in full)", "growth": "-70.8% (active)"}
{"smiles": "O=C(O)CC1CCCCC1c1ccccc1", "note": "(stereo not given)", "growth": "105%"}
{"smiles": "Cc1c(C(=O)OCCO)cc(-c2ccc(Cl)cc2)n1-c1ccc(Cl)cc1Cl", "growth": "56.5%"}
{"smiles": "CCCCCCCCCN(CCCCCCCCC)C(C)C(=O)c1ccc2cc(Br)c3ccccc3c2c1", "note": "(stereo not given)", "growth": "99.2%"}
{"smiles": "C=C1C(=O)O[C@H]2[C@H]1CC/C(Cn1cc(-c3ccccc3)nn1)=C\\CC[C@@]1(C)O[C@@H]21", "growth": "-38.5% (active)"}
{"smiles": "CN1CCN(Cc2ccc(NC(=O)c3cncc(C#Cc4cncc5nccnc45)c3)cc2C(F)(F)F)CC1", "growth": "87%"}
